Reference: PubChem BioAssay (Tox21)
Results filed as inconclusive are left out. Entries that show only a call come without a potency. A number with no mark means an inactive call. Activity calls are given as the source filed them. Unless noted, the call rests on the fitted dose curve; in most records, active means well fitted curve in the direction sought with a large enough effect in the repeat runs; inconclusive means weak or mixed curves; inactive means no such curve, though single readings can be large; an effect the other way counts as inactive or inconclusive.

Key:
[1] = qHTS assay to identify small molecule agonists of the RXR signaling pathway - cell viability counter screen (AID 1159529); further: nearly all actives have a fitted effect of over 50% in size; further: potency means the concentration at half of the fitted maximal effect; on activity change, negative = cytotoxicity: series mostly up to about 77 µM
Outline: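 Cell viability is measured by CellTiter-Glo luminescence, 30 min at room temperature, in wells already read for beta-lactamase. Engineered HEK 293T cells (RXR-alpha-UAS-bla) are dosed 16 hr at 37 C. Tetraoctyl ammonium bromide serves as positive control.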

[2] = qHTS assay to identify small molecule antagonists of the retinoid acid receptor (RAR) signaling pathway - cell viability counter screen (AID 1159551); further: nearly all actives have a fitted effect of over 35% in size
Outline: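 In this counter screen, the RARE-luciferase line C3RL4 was exposed for 6 h at 37 C and 5% CO2 to compounds with retinol at 1 uM final. Cellular ATP, read by luminescence, served as the viability measure.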

[3] = qHTS assay to identify small molecule agonists of the retinoic acid receptor (RAR) signaling pathway (AID 1159553); further: potency means the concentration at half of the fitted maximal effect
Outline: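 In this cell-based screen, 1,000 C3RL4 cells per well were cultured overnight, dosed with test chemicals in DMSO for 6 hr, and assessed for RARE luciferase luminescence.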

[4] = qHTS assay to identify small molecule antagonists of the estrogen related receptor (ERR) signaling pathway from Tox21 library - cell viability counter screen (AID 1224834); further: nearly all actives have a fitted effect of over 30% in size
Outline: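 Counter screen run in ERR cells (2,000 cells/well): cells pre-incubated 6 h, then treated with compounds for 17.5 h at 37 C. Fluorescence was read 30 min after CellTiter-Fluor addition.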

[5] = qHTS assay to identify small molecule antagonists of the estrogen related receptor (ERR) signaling pathway (AID 1224819; further: series mostly up to about 46 µM; nearly all actives have a fitted effect of over 50% in size)
Outline: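 Seed ERR cells 2,000/well; rest 6 h at 37 C/5% CO2; pin compounds in DMSO; incubate 18 h at 37 C; add One-Glo; wait 30 min at room temperature; measure luminescence.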

[6] = qHTS assay to identify small molecule agonists of the estrogen related receptor (ERR) signaling pathway (AID 1224820)
Outline: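 After 6 h plating (2,000 cells/well) and 18 h compound treatment at 37 C, ERR cells were lysed with One-Glo and luminescence read after 30 min at room temperature.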

[7] = system: estrogen-related receptor alpha (ERRalpha) with PGC-1alpha coactivator, human; assay: qHTS assay to identify small molecule antagonists of the estrogen related receptor signaling pathway with the pleiotropic PPARgamma coactivator (PGC) (AID 1224821; calls by dose curve;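 further: series mostly up to about 46 µM; lower luminescence signal means antagonism of PGC/ERR signalling; nearly all actives have a fitted effect of over 50% in size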)
Outline: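 Luminescence from One-Glo luciferase reagent (30 min, room temperature) measured after 18 h compound treatment at 37 °C. Cells carry the PGC/ERR reporter and were seeded 6 h prior to dosing.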

[8] = qHTS assay to identify small molecule antagonists of the estrogen related receptor signaling pathway with the pleiotropic PPARgamma coactivator (PGC) cell viability counter screen (AID 1224822;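 further: series mostly up to about 46 µM; viability read after 17.5 h compound exposure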)
Outline: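 17.5 h compound treatment of PGC/ERR cells at 37 C; readout CellTiter-Fluor fluorescence; run alongside the PGC/ERR antagonist screen to flag cytotoxic compounds.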

[9] = qHTS assay to identify small molecule agonists of the estrogen related receptor signaling pathway with the pleiotropic PPARgamma coactivator (PGC) (AID 1224823)
Outline: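 Luminescence from One-Glo reagent (30 min, room temperature) was read after 18 h compound treatment at 37 C of PGC/ERR cells plated 6 h beforehand; compounds delivered in DMSO by pin tool.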

[10] = qHTS assay to identify small molecule antagonists of the retinoic acid receptor (RAR) signaling pathway (AID 1159552; further: nearly all actives have a fitted effect of over 50% in size; further: potency means the concentration at half of the fitted maximal effect)
Outline: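 Quantitative HTS in C3RL4 RARE-luciferase reporter cells. Compounds were added with 1 uM (final) retinol; luminescence was read after 6 hr.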

O=S(=O)(O)CO
Potency [1]: inactive
Potency [2]: inactive
Potency [3]: inactive

C=C(C)C(=O)OCCC(F)(F)C(F)(F)C(F)(F)C(F)(F)C(F)(F)C(F)(F)F
Potency [1]: inactive
Potency [2]: inactive
Potency [4]: inactive

CC12CC3CC(C)(C1)CC(N)(C3)C2
Potency [1]: inactive
Potency [2]: inactive
Potency [3]: inactive
Potency [5]: inactive
outcome [6]: inactive
Potency [7]: inactive
outcome [8]: inactive
outcome [9]: inactive
Potency [4]: inactive

Cc1c[nH]c2ccccc12
Potency [1]: inactive
Potency [2]: inactive
Potency [3]: inactive
Potency [4]: inactive

C[C@H](CS)C(=O)N1CCC[C@H]1C(=O)O
Potency [1]: inactive
Potency [2]: inactive
outcome [8]: inactive
Potency [4]: inactive

CC[C@H]1OC(=O)[C@H](C)[C@@H](O[C@H]2C[C@@](C)(OC)[C@@H](O)[C@H](C)O2)[C@H](C)[C@@H](O[C@@H]2O[C@H](C)C[C@H](N(C)C)[C@H]2O)[C@](C)(O)C[C@@H](C)/C(=N\OCOCCOC)[C@H](C)[C@@H](O)[C@]1(C)O
Potency [1]: inactive
Potency [2]: inactive
Potency [3]: inactive

NC(=O)CCCCC(N)=O
Potency [1]: inactive
Potency [2]: inactive
Potency [4]: inactive

CCOC(=O)N1CCC(Nc2ccc(Cl)cc2N)CC1
Potency [1]: inactive
Potency [2]: inactive
Potency [3]: inactive

CC(O)Cn1cnc2c1c(=O)n(C)c(=O)n2C (stereo unspecified)
Potency [1]: inactive
Potency [2]: inactive
Potency [3]: inactive
Potency [4]: inactive

Nc1c(Cl)cc(Cl)cc1[N+](=O)[O-]
Potency [1]: inactive
Potency [2]: inactive
Potency [3]: inactive
Potency [4]: inactive

Cc1oc(=O)oc1COC(=O)[C@@H]1N2C(=O)[C@@H](NC(=O)[C@H](N)c3ccccc3)[C@H]2SC1(C)C
Potency [1]: inactive
Potency [2]: inactive
Potency [4]: inactive

CCCCCCCCCCCCCOS(=O)(=O)O
Potency [1]: 24.5 µM (active)
Potency [2]: inactive
Potency [4]: inactive

CCCCCc1ccco1
Potency [1]: inactive
Potency [2]: inactive
Potency [3]: inactive
Potency [4]: inactive

CC(CCc1ccc(O)cc1)NCCc1ccc(O)c(O)c1 (stereo unspecified)
Potency [1]: inactive
Potency [2]: inactive
Potency [5]: inactive
outcome [6]: inactive
Potency [7]: inactive
outcome [8]: inactive
outcome [9]: inactive
Potency [4]: inactive

COc1cc(NC(C)CCCN)c2ncccc2c1 (stereo unspecified)
Potency [1]: inactive
Potency [2]: inactive
Potency [3]: inactive
Potency [4]: inactive

CCCCCCCC/C=C/C(=O)O
Potency [1]: inactive
Potency [2]: inactive
Potency [4]: inactive

O=C(c1ccccc1)C1CCC1
Potency [1]: inactive
Potency [2]: inactive
Potency [10]: inactive
Potency [4]: inactive

CCCCOCCOC(=O)c1cccnc1
Potency [1]: inactive
Potency [2]: inactive
Potency [4]: inactive

CCCCC[C@H](O)/C=C/[C@H]1[C@H](O)CC(=O)[C@@H]1C/C=C\CCCC(=O)O
Potency [1]: inactive
Potency [2]: inactive
Potency [3]: inactive
Potency [4]: inactive

O=CNNC=O
Potency [1]: inactive
Potency [2]: inactive
Potency [4]: inactive

O=c1[nH][nH]c(=O)c2cc([N+](=O)[O-])ccc12
Potency [1]: inactive
Potency [2]: inactive
Potency [4]: inactive

CC(=O)OCCC(C)CC(C)(C)C (stereo unspecified)
Potency [1]: inactive
Potency [2]: inactive
Potency [4]: inactive

c1ccc2sc(SSc3nc4ccccc4s3)nc2c1
activity change, negative = cytotoxicity [1]: -2.29% [at 15.8 µM]
activity change, negative = cytotoxicity [2]: 0.484% [at 19 µM]
viability change, negative = cytotoxic [4]: 0.18% [at 19 µM]

C1=CCC2CC=CC2C1 (stereo unspecified)
Potency [1]: inactive
Potency [2]: inactive
Potency [4]: inactive

CN1CCCN(C(c2ccccc2)c2ccc(Cl)cc2)CC1 (stereo unspecified)
Potency [1]: 7.56 µM (active)
Potency [10]: 23.7 µM (active)

CC1CCCC(=O)C1=O (stereo unspecified)
Potency [1]: inactive
Potency [10]: inactive
Potency [3]: inactive
Potency [4]: inactive

BrC(Br)C(Br)Br
Potency [1]: inactive
Potency [10]: inactive
Potency [3]: inactive

C[C@@H]1C[C@H]2[C@@H]3CCC4=CC(=O)C=C[C@]4(C)[C@@]3(F)[C@@H](O)C[C@]2(C)[C@@]1(O)C(=O)COP(=O)(O)O
Potency [1]: inactive
Potency [2]: inactive
Potency [4]: inactive

Oc1ccc2c(c1)Cc1ccccc1-2
Potency [1]: inactive
Potency [10]: inactive
Potency [3]: 13.7 µM (active)
Potency [4]: inactive

Cc1ccccc1S(N)(=O)=O
Potency [1]: inactive
Potency [10]: inactive
Potency [3]: inactive
Potency [4]: inactive
